Source: PubChem BioAssay (NCATS)
Results filed as inconclusive are left out. Calls of active or inactive are those of the source. Unless noted, calls come from the whole dose curve; as a rule, active = well fitted curve in the direction sought with a large enough effect; inconclusive = small, poorly fitted or top-dose-only effect, or another doubt; inactive = no such curve, though single readings can be large; an effect the other way counts as inactive or inconclusive.

Tests used:
[1] = target: ATP-dependent DNA helicase Q1 (Homo sapiens) (UniProt P46063); assay: qHTS Validation Assay for Inhibitors of RecQ-Like Dna Helicase 1 (RECQ1) (AID 2353)
Outline: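 50 nM RECQ1T1 preincubated 15 min with compound in Tris pH 8.0 buffer with MgCl2, DTT, Tween-20 and 2.5 ug/ml poly(dI-dC); started with 200 nM TAMRA/BHQ-2 forked duplex and 2 mM ATP. Unwinding read as fluorescence (525/598 nm), two reads 2 h apart.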

[2] = target: RecQ-like DNA helicase BLM (Homo sapiens) (UniProt P54132); assay: qHTS Validation Assay for Inhibitors of Bloom's syndrome helicase (BLM) (AID 2364)
Outline: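 50 nM BLM preincubated 15 min at room temperature with compound in pH 8.0 Tris buffer containing 2.5 ug/ml poly(dI-dC); started with 200 nM TAMRA/BHQ-2 forked duplex and 2 mM ATP (final). Unwinding read as TAMRA fluorescence increase, two reads 2 h apart.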

[3] = High Content Imaging Cell-Based qHTS for Inhibitors of the mTORC1 Signaling Pathway in MEF (Tsc2-/-, p53-/-) Cells (AID 2666);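 note: percent of cells scored positive for phospho-rpS6 Ser235/236 immunostaining by imaging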; note: potency is the fitted concentration of half-maximal effect
Outline: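 Phospho-rpS6 (Ser235/236) immunofluorescence, normalized and scored as % positive cells using rapamycin and DMSO controls, was read in empty-vector Tsc2-/-, p53-/- MEFs after 24 h compound exposure at 37 C; propidium iodide counted cells.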

[4] = High Content Imaging Cell-Based qHTS for Inhibitors of the mTORC1 Signaling Pathway in MEF Cells (AID 2667); note: potency is the fitted concentration of half-maximal effect
Outline: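 WT MEFs (Tsc2-/-, p53-/- re-expressing Tsc2), in DMEM + 10% FBS, were treated with compound for 24 h at 37 C. Cells were then fixed and stained for phospho-rpS6 Ser235/236 with propidium iodide as cell count. Values are % positive cells, with thresholds set against rapamycin-treated cells.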

[5] = Cytometry Cell-Based qHTS for Inhibitors of the mTORC1 Signaling Pathway in MEF cells (AID 2668);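 note: Tsc2-/- p53-/- mouse embryonic fibroblasts stably re-expressing wild-type Tsc2; percent cells positive for phospho-rpS6 Ser235/236 relative to propidium iodide stain; series mostly up to about 38 µM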
Outline: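 MEFs (Tsc2-/-, p53-/- stably expressing WT Tsc2) treated 24 h at 37 degree Celsius, fixed, stained with Alexa-488 anti-phospho-rpS6 Ser235/236 and propidium iodide; Acumen laser scanning. Reported as % positive cells, phospho-S6 normalized to PI.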

[6] = Validation screen for inhibitors of Lassa infection (AID 463096; calls by dose curve; note: potency is the fitted concentration of half-maximal effect)
[7] = Validation screen for small molecules that induce DNA re-replication in MCF 10A normal breast cells (AID 463097); note: nearly all actives have a fitted effect of over 60% in size; note: potency is the fitted concentration of half-maximal effect
Outline: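 MCF 10A cells exposed to compound 48 hr at 37 C, 5% CO2, then Hoechst-stained 40 min. Laser-scanning imaging of nuclear DNA content (405 nm ex, 500-530 nm em); re-replication scored as rise in nuclei with elevated fluorescence intensity.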

[8] = Cytometric Cell-Based qHTS for Inhibitors of the mTORC1 Signaling Pathway in MEF (Tsc2-/-, p53-/-) Cells (AID 2660); note: potency is the fitted concentration of half-maximal effect
Outline: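 Readout: Alexa-488 phospho-rpS6 (Ser235/236) intensity divided by PI intensity, thresholded against 7.5 nM rapamycin wells and reported as % positive cells. PI cell count served as the viability measure. Compound exposure was 24 hrs at 37 degree Celsius.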

Measured: Potency

RecQ-like DNA helicase BLM (Homo sapiens), sequence (P54132 whole entry, looked up): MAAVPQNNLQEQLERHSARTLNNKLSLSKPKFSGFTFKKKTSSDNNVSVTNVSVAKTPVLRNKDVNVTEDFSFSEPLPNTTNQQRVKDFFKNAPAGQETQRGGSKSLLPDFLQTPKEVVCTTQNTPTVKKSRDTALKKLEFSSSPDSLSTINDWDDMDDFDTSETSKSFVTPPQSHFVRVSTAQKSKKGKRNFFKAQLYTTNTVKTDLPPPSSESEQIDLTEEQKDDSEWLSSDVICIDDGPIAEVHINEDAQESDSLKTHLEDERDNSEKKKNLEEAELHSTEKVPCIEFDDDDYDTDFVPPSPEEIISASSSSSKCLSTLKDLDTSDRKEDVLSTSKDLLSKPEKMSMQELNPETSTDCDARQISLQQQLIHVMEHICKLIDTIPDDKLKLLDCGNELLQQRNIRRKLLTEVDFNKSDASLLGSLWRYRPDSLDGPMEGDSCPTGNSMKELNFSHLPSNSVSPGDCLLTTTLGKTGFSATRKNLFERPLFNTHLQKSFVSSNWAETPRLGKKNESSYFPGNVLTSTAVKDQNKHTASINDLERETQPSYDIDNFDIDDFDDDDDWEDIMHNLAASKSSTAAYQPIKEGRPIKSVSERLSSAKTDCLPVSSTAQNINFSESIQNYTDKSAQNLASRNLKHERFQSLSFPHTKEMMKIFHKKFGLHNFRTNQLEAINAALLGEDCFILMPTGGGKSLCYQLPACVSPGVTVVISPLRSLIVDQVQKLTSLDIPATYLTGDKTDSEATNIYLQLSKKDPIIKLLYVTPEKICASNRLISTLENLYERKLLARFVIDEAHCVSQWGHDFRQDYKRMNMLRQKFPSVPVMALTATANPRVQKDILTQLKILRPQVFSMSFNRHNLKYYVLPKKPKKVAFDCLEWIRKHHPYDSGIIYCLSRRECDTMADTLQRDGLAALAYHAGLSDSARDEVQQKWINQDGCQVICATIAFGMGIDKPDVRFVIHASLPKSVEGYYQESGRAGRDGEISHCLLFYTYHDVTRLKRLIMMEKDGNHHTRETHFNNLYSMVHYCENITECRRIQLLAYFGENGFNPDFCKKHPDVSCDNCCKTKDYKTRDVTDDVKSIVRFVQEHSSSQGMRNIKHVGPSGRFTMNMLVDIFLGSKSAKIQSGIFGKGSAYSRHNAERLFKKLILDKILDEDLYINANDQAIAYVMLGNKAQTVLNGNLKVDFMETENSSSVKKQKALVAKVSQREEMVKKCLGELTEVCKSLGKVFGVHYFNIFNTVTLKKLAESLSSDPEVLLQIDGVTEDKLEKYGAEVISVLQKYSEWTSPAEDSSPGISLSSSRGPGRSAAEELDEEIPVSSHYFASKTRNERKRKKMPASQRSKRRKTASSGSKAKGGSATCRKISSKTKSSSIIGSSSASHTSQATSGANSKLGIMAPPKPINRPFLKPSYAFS
ATP-dependent DNA helicase Q1 (Homo sapiens), sequence (P46063 whole entry, looked up): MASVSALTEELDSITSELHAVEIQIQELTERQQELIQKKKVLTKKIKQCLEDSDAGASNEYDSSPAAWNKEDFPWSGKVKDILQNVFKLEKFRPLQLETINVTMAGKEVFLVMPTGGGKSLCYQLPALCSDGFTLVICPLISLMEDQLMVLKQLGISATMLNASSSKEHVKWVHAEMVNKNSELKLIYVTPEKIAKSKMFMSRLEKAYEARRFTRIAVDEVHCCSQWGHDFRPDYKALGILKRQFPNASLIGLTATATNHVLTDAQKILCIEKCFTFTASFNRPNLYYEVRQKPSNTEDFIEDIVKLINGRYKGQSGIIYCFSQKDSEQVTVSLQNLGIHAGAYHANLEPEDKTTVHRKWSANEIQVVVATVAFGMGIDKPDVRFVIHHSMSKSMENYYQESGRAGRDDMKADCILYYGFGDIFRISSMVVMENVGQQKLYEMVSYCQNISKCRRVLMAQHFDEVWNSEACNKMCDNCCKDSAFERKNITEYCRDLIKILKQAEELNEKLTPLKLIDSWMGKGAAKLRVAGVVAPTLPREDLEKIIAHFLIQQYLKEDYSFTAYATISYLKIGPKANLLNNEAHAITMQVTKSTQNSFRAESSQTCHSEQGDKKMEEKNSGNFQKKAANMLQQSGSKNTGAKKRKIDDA

O=c1c2ccccc2[se]n1-c1ccccc1
inactive: [1] | [2] | [3]

O=S1(=O)N(CCN2CC=C(c3c[nH]c4cc(F)ccc34)CC2)c2cccc3c2N1CCC3
active: [7] 14.1 µM
not listed: [8]
inactive: all other assays above

CC(N)Cc1c[nH]c2ccc(O)cc12 (stereo not given)
not listed: [2]
inactive: all other assays above

CC(N)c1cccc(Cl)c1Cl (stereo not given)
not listed: [8]
inactive: all other assays above

CCCN(CCC)[C@@H]1CCc2cccc(O)c2C1
not listed: [5] | [8]
inactive: all other assays above

CN1C2CCC1CC(OC(c1ccccc1)c1ccc(Cl)cc1)C2 (stereo not given)
active: [6] 8.91 µM
inactive: [1] | [2]

C=CCN1CC[C@]23c4c5ccc(O)c4O[C@@H]2/C(=N/N=C2\CC[C@@]4(O)C6Cc7ccc(O)c8c7[C@@]4(CCN6CC=C)[C@@H]2O8)CC[C@@]3(O)C1C5
active: [7] 15.8 µM
inactive: [1] | [2]

Oc1ccc2c3c1O[C@H]1c4oc5ccccc5c4C[C@@]4(O)C(C2)N(CC2CC2)CCC314 (stereo not given in full)
active: [6] 7.94 µM
inactive: [1] | [2] | [3] | [7]

NCCc1c[nH]c2ccc(C(N)=O)cc12
not listed: [5] | [8]
inactive: all other assays above

CCCN(CCC)[C@H]1CCc2c(F)ccc(O)c2C1
not listed: [4] | [8]
inactive: all other assays above

CNC(=O)OCC[N+](C)(C)C
inactive: [1] | [2] | [6] | [7]

Oc1ccc2c3c1O[C@H]1c4[nH]c5ccccc5c4C[C@@]4(O)C(C2)N(CC2CC2)CCC314 (stereo not given in full)
inactive: [1] | [2] | [3] | [7]
active: [6] 11.2 µM

CCCN(CCC)CCc1c[nH]c2ccc(C(N)=O)cc12
inactive: [1] | [2] | [3] | [5] | [7]

C[N+]1(C)CCOC(O)(c2ccc(-c3ccc(C4(O)C[N+](C)(C)CCO4)cc3)cc2)C1 (stereo not given)
not listed: [8]
inactive: all other assays above

NC(N)=Nc1ccc2[nH]c3c(c2c1)C[C@@]1(O)[C@H]2Cc4ccc(O)c5c4[C@@]1(CCN2CC1CC1)[C@H]3O5
active: [6] 0.891 µM
inactive: [1] | [2] | [4] | [5]

NC(CCCCCP(=O)(O)O)C(=O)O (stereo not given)
not listed: [2] | [4]
inactive: all other assays above

NNC(=O)c1ccc(O)cc1
not listed: [2]
inactive: all other assays above

Nc1ccc(CCN2CCN(c3cccc(C(F)(F)F)c3)CC2)cc1
not listed: [2] | [5]
inactive: all other assays above

C[C@]12Cc3cn4c(nc3C=C1CCC1C2CC[C@@]2(C)[C@H]1CC[C@@]2(O)C#N)nc1ccccc14 (stereo not given in full)
active: [7] 12.6 µM
not listed: [2] | [5]
inactive: all other assays above

Cc1o[nH]c(=O)c1CC(N)C(=O)O (stereo not given)
inactive: [1] | [3] | [4] | [6] | [7]

C=CCN1CC[C@]23c4c5ccc(O)c4O[C@H]2/C(=N/NC(=O)c2ccccc2)CC[C@@]3(O)[C@H]1C5
inactive: [1] | [3] | [5] | [6] | [7]

O=C1C=CC(=O)C=C1
inactive: [1] | [3] | [5] | [6] | [7]

NCC(O)c1cc(O)c(O)cc1F (stereo not given)
not listed: [2] | [8]
inactive: all other assays above

N[C@@H](Cn1oc(=O)[nH]c1=O)C(=O)O
not listed: [2] | [6]
inactive: all other assays above

Clc1cc(I)cc(Cl)c1NC1=NCCN1
inactive: [1] | [3] | [4] | [7]

C[Se]C[C@H](N)C(=O)O
not listed: [2] | [8]
inactive: all other assays above

CCCN(CCC)C1CCc2cccc(O)c2C1 (stereo not given)
not listed: [2] | [5]
inactive: all other assays above

CCN(CCCl)Cc1ccccc1Br
not listed: [2] | [8]
inactive: all other assays above

C[N+]1(C)C2CCC1CC(OC(=O)c1c[nH]c3ccccc13)C2 (stereo not given)
inactive: [1] | [3] | [4]
active: [7] 14.1 µM

NC(=O)c1cc(N2CC2)c([N+](=O)[O-])cc1[N+](=O)[O-]
not listed: [2] | [4]
inactive: all other assays above

COc1ccc(OC)c(C(O)C(C)N)c1 (stereo not given)
not listed: [2] | [4]
inactive: all other assays above

NC(=O)CI
inactive: [1] | [8] | [3] | [4] | [6]

NC(N)=NOCC[C@H](N)C(=O)O
not listed: [2]
inactive: all other assays above

CC(Cc1ccc(OCC(=O)O)cc1)NCC(O)c1cccc(Cl)c1 (stereo not given)
not listed: [2] | [5]
inactive: all other assays above

C/C(O)=C(\C#N)C(=O)Nc1cc(Br)ccc1Br
not listed: [2] | [5]
inactive: all other assays above

C[N+]1(C)CCN(c2ccccc2)CC1
not listed: [2]
inactive: all other assays above

C=CCN1C[C@@H](C)N([C@H](c2ccc(C(=O)N(CC)CC)cc2)c2cccc(OC)c2)C[C@@H]1C
inactive: [1] | [8] | [3] | [6] | [7]

CC(C)(C)c1cc(C=C(C#N)C#N)cc(C(C)(C)C)c1O
active: [4] 2.33 µM | [6] 2.51 µM | [7] 0.158 µM
inactive: [1] | [8] | [3]

COc1ccc2[nH]cc(CCN)c2c1
not listed: [2] | [5]
inactive: all other assays above

C=CCN1CCC23c4c5ccc(O)c4O[C@H]2C(=O)CC[C@@]3(O)C1C5 (stereo not given in full)
not listed: [2] | [8]
inactive: all other assays above

OC1CCCCC1N1CCC(c2ccccc2)CC1 (stereo not given)
not listed: [2] | [6]
inactive: all other assays above

CC(N)[C@H](O)c1ccc(O)c(O)c1 (stereo not given in full)
inactive: [1] | [8] | [3] | [6] | [7]

CCCN(CCC)C1Cc2cc(OC)c(OC)cc2C1
inactive: [1] | [3] | [5] | [6] | [7]

CNc1ccc2oc(C[C@H]3O[C@@]4(CC[C@H]3C)O[C@H]([C@H](C)C(=O)c3ccc[nH]3)[C@H](C)C[C@H]4C)nc2c1C(=O)O
inactive: [1]
active: [8] 14.7 µM | [3] 2.61 µM | [6] 7.08 µM | [7] 1.58 µM

NCCCP(=O)(O)O
not listed: [2] | [4]
inactive: all other assays above

CCCn1c(=O)c2[nH]c(C3CCCC3)nc2n(CCCOC(=O)c2ccc(S(=O)(=O)F)cc2)c1=O
inactive: [1] | [3] | [4] | [5] | [6]

CN1CCC(c2c[nH]c3ccc(O)cc23)CC1
inactive: [1] | [8] | [3] | [6] | [7]

CC(C)(C)c1o[nH]c(=O)c1CC(N)C(=O)O (stereo not given)
inactive: [1] | [3] | [4] | [6] | [7]

CO[C@H]1CC=C2CCN3CCC4=C(CC(=O)OC4)[C@]23C1
inactive: [1] | [3] | [5] | [6] | [7]

O=[N+]([O-])/C=C/c1ccc2c(c1)OCO2
active: [4] 2.07 µM
inactive: [3]

C[C@H](N)Cc1cccc(C(F)(F)F)c1
inactive: [8] | [3] | [4] | [5]

CC1OC1P(=O)(O)O (stereo not given)
inactive: [1] | [7]

COc1ccc2[nH]c3c(c2c1)CCNC3
inactive: [2] | [3] | [5] | [6] | [7]

N#CCCN
inactive: [8] | [3] | [4]

C=CCN(C1=NCCN1)c1c(Cl)cccc1Cl
inactive: [8] | [3] | [4] | [5]

CCCC[N+]1(C)C2CC(OC(=O)[C@H](CO)c3ccccc3)CC1C1OC12 (stereo not given in full)
inactive: [3] | [4]

C[N+]1(C)CCC(OC(=O)C(c2ccccc2)c2ccccc2)CC1
inactive: [1] | [6] | [7]

N#CC(C#N)=Cc1cc(O)c(O)c(O)c1
inactive: [1] | [6] | [7]

COc1ccc2c(c1OC)C(=O)OC2C1c2cc3c(cc2CCN1C)OCO3 (stereo not given)
inactive: [1] | [6] | [7]

CP(=O)(O)C1=CCNCC1
inactive: [1] | [3] | [5] | [6] | [7]

CN1CC[C@@]2(C)c3cc(OC(=O)Nc4ccccc4)ccc3N(C)[C@@H]12
inactive: [8] | [3] | [5]

CC(=O)c1c(O)c(C)c(O)c(Cc2c(O)c3c(c(C(=O)/C=C/c4ccccc4)c2O)OC(C)(C)C=C3)c1O
inactive: [8] | [3] | [4] | [5]

COc1ccc2c(c1)c(CCN1CCOCC1)c(C)n2C(=O)c1cccc(Cl)c1Cl
inactive: [3] | [4]

CCN1C[C@@]2(COC)C3[C@@H](OC)C4[C@@H]1C3([C@@H]1C[C@]3(O)[C@H](OC(=O)c5ccccc5)[C@@H]1[C@]4(OC(C)=O)[C@@H](O)[C@@H]3OC)[C@H](OC)C[C@H]2O
inactive: [8] | [3] | [4]

C[N+](C)(C)CC#CCOC(=O)Nc1cccc(Cl)c1
inactive: [1] | [3] | [5] | [6] | [7]

N=C(N)c1ccc(CS(=O)(=O)F)cc1
inactive: [3] | [4] | [5]

CCNC(=O)[C@H]1O[C@@H](n2cnc3c(N)ncnc32)[C@H](O)[C@@H]1O
inactive: [8] | [3] | [4] | [5]
